CHX counter – counter-screen hit for Shiga toxin inhibitors, cycloheximide | cell reporter, cycloheximide protein synthesis inhibition counterscreen | max response, % | hit rate 12% among 300,000 | AID 2314; in the data active means max response mostly above about 13%, no sharp cut-off; inactive means mostly below about 14%; further: read at 38.3 µM for the half of the compounds with a filed dose; 0% is about no effect
Pf growth 96h – inhibits malaria parasite growth, 96 h | AID 504834 | hit rate 6.9% among 320,000 | P. falciparum luciferase reporter growth, 96 h | Potency, µM (titrated, usually from 28.7 µM), inactives show top-dose activity change, negative = inhibition, hits mostly inhibitors; active means well fitted inhibition curve with a large enough effect; inconclusive means small, poorly fitted or top-dose-only effect, or another doubt; inactive means no such curve, though single readings can be large or run the other way; further: potency means the concentration at half of the fitted maximal effect; on the % scale 0 is the no-effect control and ±100 the full control effect
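Two-generation exposure (96 h) targets delayed-death phenotype. Reporter parasites carrying integrated firefly luciferase, in red cells at 2% hematocrit and 0.05% parasitemia final, kept at 37 C, 5% CO2; luminescence loss indicates inhibition.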
Pf growth 48h – inhibits P. falciparum growth in the first generation, 48 h; Potency, µM (highest dose often 28.7 µM), without a hit: top-dose activity change, negative = inhibition, usual class: inhibitors; hit rate 5.9% among 310,000; P. falciparum luciferase growth in erythrocytes, 48 h; active means well fitted inhibition curve with a large enough effect; inconclusive means small, poorly fitted or top-dose-only effect, or another doubt; inactive means no such curve, though single readings can be large or run the other way; further: potency means the concentration at half of the fitted maximal effect; on the % scale 0 is the no-effect control and ±100 the full control effect
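Here the parasites carry a stable luciferase gene and grow inside erythrocytes in Albumax-based RPMI medium with compound for one erythrocytic cycle. Activity is scored as loss of luminescent signal.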
NS1 function inh – inhibitors of influenza NS1 protein function | hit rate 0.4% among 270,000 | Potency, µM (highest dose often 46.1 µM), for the others: top-dose activity, positive = more growth; further: potency means the concentration at half of the fitted maximal effect; actives are rising curves; nearly all actives have a fitted effect of over 50% in size
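OD600 was taken as the measure of yeast growth restored by compound in an NS1-expressing S. cerevisiae strain. Cells had been washed out of glucose medium and diluted 1:100 into galactose -URA medium, pH 6.0.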
SARS PLpro yeast – blocks SARS-CoV papain-like protease in a yeast assay | S. cerevisiae expressing SARS-CoV PLpro, growth rescue | Potency, µM (titrated, usually from 32.9 µM), for the others: at the highest dose activity, positive = growth rescue, hits mostly activators | hit rate 0.19% among 330,000; further: potency means the concentration at half of the fitted maximal effect; 0% is about no effect; nearly all actives have a fitted effect of over 55% in size
Shiga toxin inh – Shiga toxin inhibition; Vero cells, Shiga toxin protein synthesis inhibition reporter; inhibition, % at 38.7 µM; hit rate 9.2% among 290,000; AID 2315; in the data active means inhibition mostly above about 28%, no sharp cut-off; inactive means mostly below about 43%; further: 0% is about no effect
An asterisk follows results filed as active; u = inconclusive; x = no result shown. This is a sample that favours compounds with a hit; in the whole collection about 21% have one here. Unless noted, the call rests on the fitted dose curve.

SMILES	CHX counter	Pf growth 96h	Pf growth 48h	NS1 function inh	SARS PLpro yeast	Shiga toxin inh
Cc1cc(C)nc(SCC(=O)NN=Cc2ccc(C)o2)n1	x	x	x	x	0.0%	x
Cc1cc(OCC(=O)NCCCn2ccnc2)c2c(C)c(C)c(=O)oc2c1	8.9	-22.6%	4.1%	-2.6%	-0.1%	31.9
CC1(C)COCN1S(=O)(=O)c1ccc(C(=O)Nc2nnc(-c3ccc(Cl)s3)o2)cc1	-0.4	-17.4%	4.15µM*	-3.8%	21.4%	-8.2
O=C(CCNC(=O)c1ccc(Cl)cc1)NCc1ccccc1Cl	x	-23.7%	-19.5%	x	5.6%	x
CCCN(CC1CC1)C(=S)NC(=O)c1cc(Br)ccc1Cl	x	u	13.1µM*	x	5.4%	x
CCNC(=S)NNC(=O)c1cccc(Br)c1	8.2	107.0%	55.1%	11.2%	3.3%	-5.2
COc1ccccc1-c1ccc(Nc2cccc(C(F)(F)F)c2)nn1	14.8*	-2.1%	37.4%	23.8%	u	13.7
COc1ccc(C2CC(c3ccc(Br)cc3)=NN2C(=O)CN2CCCC2)cc1 (stereo not drawn)	0.9	-20.3%	u	-0.4%	0.1%	9.0
Cc1c(C(=O)N2CCC2)oc2c(F)cccc12	x	x	x	x	-3.0%	x
CN1CCN(c2nc3c(c(=O)[nH]c(=O)n3C)n2CCCSc2ncccn2)CC1	-0.7	13.1µM*	0.1%	-3.0%	-3.0%	-13.4
COc1ccccc1C(=O)N/C(=C/c1ccco1)C(=O)Nc1cccc(C(=O)O)c1	-2.6	373.9%	14.0%	20.7%	-2.2%	9.2
COc1ccc(C2NC(c3ccc(OC)cc3)C(c3ccccc3)C(=O)C2c2ccccc2)cc1 (stereo not drawn)	-1.1	10.4µM*	11.7µM*	-4.3%	-12.8%	3.8
NC(=O)CSc1nc2ccccc2c(=O)n1Cc1ccco1	-3.7	u	-8.1%	18.9%	11.7%	0.7
O=C(NCCc1c[nH]c2ccccc12)C(=O)Nc1cc2c3c(c1)CC(=O)N3CCC2	x	2.94µM*	1.04µM*	x	-1.0%	x
O=C1NC(=NCc2ccccc2)S/C1=C/c1ccc(O)cc1	13.1*	u	u	10.2%	8.1%	16.1
CCOC(=O)c1csc(COc2ccc(OC)cc2)n1	61.0*	0.0%	188.5%	-4.1%	0.7%	122.1*
Cc1ccc(C)c(N2CCN(S(=O)(=O)c3ccc4c(c3)CC(=O)N4C)CC2)c1	-1.9	-0.4%	8.28µM*	11.3%	21.3%	-5.9
COc1ccc(-c2nnc(-c3cc4ccccc4oc3=O)o2)cc1	10.2	11.7µM*	13.0%	21.6%	19.7%	15.4
Cc1ccc(S(=O)(=O)N(c2nc(N(C)C)nc(N(C)C)n2)n2cnnc2)cc1	-1.8	x	-6.6%	2.4%	3.1%	-7.3
O=C(Nc1nc(-c2ccc(Cl)cc2)cs1)C1=COCCO1	x	u	10.3%	x	-13.0%	x
COc1cccc(N2CCN(C(=O)c3cccc(NC4=NC5CS(=O)(=O)CC5S4)c3)CC2)c1 (stereo not drawn)	-1.8	-7.6%	14.0%	18.8%	-9.0%	0.9
CC(=O)NNC(=S)NC(=O)C(c1ccccc1)c1ccccc1	-0.8	u	2.08µM*	-15.6%	0.9%	-4.3
O=C(Nc1ccc(N2CCCC2)cc1)c1ccc(Cl)cc1Cl	46.7*	42.4%	x	3.5%	1.6%	46.6*
COc1ccc(S(=O)(=O)N(C)C)cc1NC(=O)CCNC(=O)c1ccccc1OC	2.6	u	u	-1.0%	-1.3%	-1.7
c1nc(NCCc2cnc[nH]2)c2[nH]cnc2n1	x	x	x	-0.4%	x	x
SMILES	CHX counter	Pf growth 96h	Pf growth 48h	NS1 function inh	SARS PLpro yeast	Shiga toxin inh
S=C(NCc1ccco1)Nc1ccc(Oc2ccccc2)cc1	34.4*	5.5%	-5.0%	-3.0%	-2.8%	54.5
CC1(C)NC(=O)N(CC(=O)Nc2ccc(-n3cnnn3)cc2)C1=O	x	x	x	x	-0.9%	x
Cn1c(C(=O)N2CCCC2)cc2c(=O)n(C)c3ccccc3c21	-3.8	-21.3%	x	-3.4%	11.9%	-9.8
Cc1ccc(C)c(C(=O)CN2Cc3ccccc3C2=O)c1	22.1*	39.2%	19.0%	-1.5%	6.4%	65.1*
O=C1CC(N(CCc2ccccc2)C(=S)Nc2ccccc2)C(=O)N1c1ccccc1 (stereo not drawn)	-2.0	3.29µM*	u	29.1%	1.2%	15.5
Cc1nn(-c2ccccc2)c2nc(-c3ccccc3)cc(C(=O)N3CCOCC3)c12	-4.0	2.08µM*	-18.9%	x	-8.6%	-5.4
CSCC[C@H](NC(=O)[C@@H]1Cc2c([nH]c3ccccc23)C2c3ccccc3C(=O)N21)C(=O)NCC1CCCO1 (stereo partly drawn)	1.9	9.28µM*	u	-0.8%	1.6%	-1.7
Cn1cccc1C(=O)NC(=O)COC(=O)CNC(=O)CNC(=O)c1ccc(Cl)cc1Cl	-8.1	16.4%	-9.2%	x	1.7%	-6.1
O=C(C1COc2ccccc2O1)N1CCCCC1 (stereo not drawn)	x	-7.1%	14.3%	x	2.2%	x
COc1cccc(-c2c(C(=O)N/N=C(\C)COc3ccccc3)nnn2-c2nonc2N)c1	-2.6	3.3%	3.8%	-3.6%	2.3%	-4.8
COc1ccc(-c2[nH]ncc2CN2CCCO2)cc1F	-1.9	8.9%	3.6%	-1.8%	1.1%	27.2
CCN(CC)C(=O)Cn1cc(C(=O)C(=O)NCc2ccccn2)c2ccccc21	1.0	-13.9%	2.5%	10.2%	28.9%	16.7
Cc1ccccc1NC(=S)NCc1ccco1	-3.2	0.329µM*	8.3%	0.5%	-2.7%	11.4
CNc1ccccc(-c2ccc3cc4c(cc3n2)OCO4)c1=O	65.6*	442.2%	253.3%	3.3%	-42.7%	58.8*
COc1ccccc1NC(=O)COc1ccc(Br)cc1CNCCCN1CCOCC1	11.0	1.5%	u	2.5%	-0.9%	23.1
Cc1ccc2nc(NC(=O)c3ccc(Cl)s3)sc2c1	25.0*	-102.4%	x	-5.1%	6.4%	50.7*
Oc1ccccc1CNCCCNCc1ccccc1O	-2.4	238.3%	8.28µM*	-0.4%	-8.9%	-6.8
CC(C)CC(=O)N/C(N)=N/c1nc2ccccc2o1	51.1*	200.6%	291.8%	-2.8%	-0.5%	103.0*
NC(=O)C1CCN(C(=O)CN(C2CCCCC2)S(=O)(=O)c2ccc(F)cc2)CC1	-2.9	8.1%	4.9%	-8.0%	-1.8%	-4.6
CC1CC1C(=O)OCC(=O)Nc1cccc([N+](=O)[O-])c1 (stereo not drawn)	32.1*	18.4%	u	6.2%	3.3%	65.0*
S=C(Nc1ccc(Br)cc1Cl)NN1CCOCC1	8.7	44.6%	20.5%	0.7%	-0.4%	24.9
CCc1ccc(Nc2nnc(SCC(=O)Nc3sccc3C(N)=O)s2)cc1	31.7*	u	u	20.4%	-20.6%	62.3*
CSc1ccc(/C=N/n2c(C)nc3ccccc3c2=O)cc1	22.6*	45.1%	55.4%	2.7%	0.8%	30.5

Screens from PubChem BioAssay.
